Each structure is given as a SMILES string. Records with an inconclusive call do not appear. The source made the active and inactive calls. The call rests on the fitted dose curve; in most records, active means well fitted activation curve with a large enough effect in the repeat runs; inconclusive means weak or mixed curves; inactive means no such curve, though single readings can be large or run the other way.
On the % scale 0 is the no-effect control and ±100 the full control effect.

Nuclear receptor subfamily 1 group I member 2 (Rattus norvegicus), sequence (Q9R1A7 whole entry, looked up): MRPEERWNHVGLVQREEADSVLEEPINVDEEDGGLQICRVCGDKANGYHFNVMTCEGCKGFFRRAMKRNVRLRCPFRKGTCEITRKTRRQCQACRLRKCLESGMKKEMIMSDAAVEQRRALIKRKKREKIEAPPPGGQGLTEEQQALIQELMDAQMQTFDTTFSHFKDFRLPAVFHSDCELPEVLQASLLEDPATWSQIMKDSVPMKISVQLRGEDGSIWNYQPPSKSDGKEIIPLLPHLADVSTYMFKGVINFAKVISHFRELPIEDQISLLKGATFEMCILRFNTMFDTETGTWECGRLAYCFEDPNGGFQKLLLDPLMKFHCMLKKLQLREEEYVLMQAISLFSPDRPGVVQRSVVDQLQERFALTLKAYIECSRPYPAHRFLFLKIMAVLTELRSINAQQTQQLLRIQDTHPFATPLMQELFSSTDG

One assay concerns the target Nuclear receptor subfamily 1 group I member 2 (Rattus norvegicus) (UniProt Q9R1A7). Nature of the assay: Rat pregnane X receptor (rPXR) activation by small molecules, qHTS assay (AID 1346983). Further: nearly all actives have a fitted effect of over 20% in size. The note with it: rPXR luciferase reporter cells, One-Glo luminescence, 24 h; hits give high values. In outline: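 Cell-based rPXR activation assay: rPXR cells, 2,000 per well, rested 5hr at 37 C, then exposed to compounds in DMSO for 24 hr at 37 C. Luciferase activity read by One-Glo luminescence after 30 min at room temperature.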
On the technique in general: qHTS replaces the single test concentration by a dilution series.
For `O=C(CS(=O)Cc1ccco1)NC/C=C\COc1cc(CN2CCCCC2)ccn1` (stereo not given), the max activation was -0.727% (inactive). On the same count and under the same terms, the result for `NCCS` reads -0.0213% (inactive).

As to `COP(=O)(OC)OC(c1ccc(Cl)cc1)P(=O)(OC)OC` (stereo not given), the max activation was 4.37% (inactive). On the same count and under the same terms, then `COc1ccc(-c2cc(=O)c3c(O)cc(O[C@@H]4O[C@H](CO[C@@H]5O[C@@H](C)[C@H](O)[C@@H](O)[C@H]5O)[C@@H](O)[C@H](O)[C@H]4O)cc3o2)cc1O`, with -2.2% (inactive); and `C[C@H](N)[C@H](O)c1cccc(O)c1`, with -0.575% (inactive); and `COc1cc(C(=S)N2CCOCC2)cc(OC)c1OC`, with -2.22% (inactive). The same measure, in the same setting: then `CC(S)C(=O)NCC(=O)O` (stereo not given), with -1.79% (inactive). On to `Cc1cccc(C)c1OCC(C)N` (stereo not given), for which the max activation is -1.45% (inactive). With `CC(=O)CCCCn1c(=O)c2c(ncn2C)n(C)c1=O`, the max activation is -1.72% (inactive). Consider `C[C@@H](O)[C@H]1C(=O)N2C(C(=O)O)=C(SCCN=CN)C[C@H]12`, for which the max activation is -4.86% (inactive). Same read-out and setting: then `CCN1CCc2nc(N)oc2CC1`, with -5.4% (inactive). Regarding `C[C@H](CCC(=O)O)[C@H]1CC[C@H]2[C@@H]3C(=O)C[C@@H]4CC(=O)CC[C@]4(C)[C@H]3CC(=O)[C@]12C`, the max activation was -0.558% (inactive).

Consider `O=C1c2ccccc2C(=O)C1c1ccccc1`, for which the max activation was -1.16% (inactive). Still for that read-out and setting: then `Cc1cc2cc3c(C)cc(=O)oc3c(C)c2o1`, with 1.62% (inactive); and `CC(=C(CCOC(=O)C(C)C)SSC(CCOC(=O)C(C)C)=C(C)N(C=O)Cc1cnc(C)nc1N)N(C=O)Cc1cnc(C)nc1N`, with -2.83% (inactive). On the same count and under the same terms, the result for `Nc1ncnc(Nc2ccccc2)n1` reads 2.76% (inactive); that for `CO[C@@H]1[C@@H](OC(N)=O)[C@@H](O)[C@H](Oc2ccc3c(O)c(NC(=O)c4ccc(O)c(CC=C(C)C)c4)c(=O)oc3c2C)OC1(C)C`, -3.79% (inactive); that for `CCOc1cc(NC(C)=O)ccc1C(=O)OC`, -4.18% (inactive).

A further assay has as its target Nuclear receptor subfamily 1 group I member 2 (Homo sapiens) (UniProt O75469). Nature of the assay: CYP3A4 induction through human pregnane X receptor (PXR) by small molecules, qHTS assay (AID 1346984). Further: nearly all actives have a fitted effect of over 40% in size. Further: potency means the concentration at half of the fitted maximal effect. To be noted: DPX-2 HepG2 PXR, CYP3A4-luciferin luminescence, 24 h; series mostly up to 46.1 µM; activation: at the top concentration. In outline: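 qHTS, concentration-response format: HepG2 DPX-2 line, PXR/CYP3A4-luc. Exposure 24 h, 37C. Substrate Luciferin-IPA 3uM final, 3 h. Detection One-Glo, 30 min RT.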
Take `O=C(CS(=O)Cc1ccco1)NC/C=C\COc1cc(CN2CCCCC2)ccn1` (stereo not given): the “activation” value was -0.873% (inactive). As for `NCCS`, the “activation” value is -7.61% (inactive). Same read-out and setting: then `COP(=O)(OC)OC(c1ccc(Cl)cc1)P(=O)(OC)OC` (stereo not given), with -10% (inactive).

As for `COc1ccc(-c2cc(=O)c3c(O)cc(O[C@@H]4O[C@H](CO[C@@H]5O[C@@H](C)[C@H](O)[C@@H](O)[C@H]5O)[C@@H](O)[C@H](O)[C@H]4O)cc3o2)cc1O`, the Potency is 12.6 µM (active). Regarding `COc1cc(C(=S)N2CCOCC2)cc(OC)c1OC`, the “activation” value is -2.54% (inactive). Consider `CC(S)C(=O)NCC(=O)O` (stereo not given), for which the “activation” value is -1.21% (inactive). Regarding `Cc1cccc(C)c1OCC(C)N` (stereo not given), the “activation” value is 18.8% (inactive). For the molecule `CC(=O)CCCCn1c(=O)c2c(ncn2C)n(C)c1=O`, the “activation” value is -11.8% [at 20.6 µM] (inactive). The same measure, in the same setting: the result for `C[C@@H](O)[C@H]1C(=O)N2C(C(=O)O)=C(SCCN=CN)C[C@H]12` reads -7.69% [at 20.6 µM] (inactive). Same read-out and setting: the result for `CCN1CCc2nc(N)oc2CC1` reads -0.492% (inactive); that for `C[C@H](CCC(=O)O)[C@H]1CC[C@H]2[C@@H]3C(=O)C[C@@H]4CC(=O)CC[C@]4(C)[C@H]3CC(=O)[C@]12C`, -0.646% (inactive); that for `O=C1c2ccccc2C(=O)C1c1ccccc1`, 6.31% [at 20.6 µM] (inactive). On to `Cc1cc2cc3c(C)cc(=O)oc3c(C)c2o1`, for which the “activation” value is -13.6% [at 20.6 µM] (inactive). On to `CC(=C(CCOC(=O)C(C)C)SSC(CCOC(=O)C(C)C)=C(C)N(C=O)Cc1cnc(C)nc1N)N(C=O)Cc1cnc(C)nc1N`, for which the “activation” value was -1.89% (inactive). On the same count and under the same terms, then `Nc1ncnc(Nc2ccccc2)n1`, with -7.13% (inactive). For the molecule `CO[C@@H]1[C@@H](OC(N)=O)[C@@H](O)[C@H](Oc2ccc3c(O)c(NC(=O)c4ccc(O)c(CC=C(C)C)c4)c(=O)oc3c2C)OC1(C)C`, the “activation” value is -0.601% [at 20.6 µM] (inactive). Take `CCOc1cc(NC(C)=O)ccc1C(=O)OC`: the “activation” value was -6.67% (inactive).

Source of the values: PubChem BioAssay (Tox21).
